Screen size: about 140,000 compounds; about 2,100 (1.5%) were called active.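 Rule for the calls: active = viability at or under a set limit, the compound median less 4 SD (cut at about 6% in these data); inactive = the rest.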 This excerpt belongs to a sample that is enriched for actives.

This experiment can be described thus: primary screen for suppressors of beta-catenin knockout HCT116 cell growth, colon tumor, human (AID 818).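 Note: 0% = Hyamine 1622 control at 20 µM and 100% = untreated cell control.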 The note with it: CellTiter-Glo, 60 h, at 10 µM, hits give low values.
For `COc1ccccc1OCc1ccc(C(=O)N2CCN(C)CC2)o1`, the viability (commonly a read-out of living cells in per cent, often relative to untreated cells) was 101% (inactive). With `CCn1ncc(CNC(=O)C2(C)CC2(Br)Br)c1C` (stereo not drawn) the figure was 94.3% (inactive); with `CCCCc1nc(NCCN)c(C#N)c2c1CSC(C)(C)C2`, 1.71% (active). Consider `Cc1cc2c(C)nc(N/N=C/c3ccccc3)nc2o1`, for which the viability was 92% (inactive). Next, `Cc1ccc(SCC(=O)c2sc(-c3ccccc3)nc2C)cc1`: 94.5% (inactive). Next, `CCN(CC)c1ccc(/C=N/Nc2nc(C)cc(C)n2)c(O)c1`: 5.53% (active); `CC(=O)Nc1ccc(SCC(=O)Nc2ccccc2Oc2ccccc2)cc1`: 86.2% (inactive); `Cc1nc(N2CCCC2C(=O)O)c2oc3ccccc3c2n1` (stereo not drawn): 95.6% (inactive). Turning to `Cc1nc2c(C(=O)NCc3cccs3)cnn2c(C)c1Cc1ccc(F)cc1`, the viability is 83.5% (inactive).

Turning to `COc1ccc(C(CC(=O)O)NC(=O)Cc2ccccc2)cc1` (stereo not drawn), the viability is 96.5% (inactive). With `Cc1[nH]n(-c2ccccc2)c(=O)c1/C=N/NC(=O)c1ccoc1C`, the viability was 3.98% (active). Next, `O=C(NC1CCN(Cc2ccccc2)CC1)c1c(F)cccc1F`: 93.9% (inactive); `Cc1cc(C)nc(NC(=O)c2cccc([N+](=O)[O-])c2)c1`: 97.8% (inactive); `O=C(NCCCO)/C(=C\C=C\c1ccccc1)NC(=O)c1ccccc1Cl`: 94% (inactive). Next, `CC1(C)CC(=O)C/C(=N\NC(=O)c2cccs2)C1`: 93% (inactive).

Take `CN(C)S(=O)(=O)c1cccc(NC(=S)N/N=C/C(=O)c2ccccc2)c1`: the viability was 6.06% (active). As to `Cc1nc(NCCN)c(C#N)c2c1COC(C)(C)C2`, the viability was 94.1% (inactive).

In the case of `CCCn1nc(NS(=O)(=O)c2ccccc2)c2cc3cc(C)ccc3nc21`, the viability was 91.5% (inactive). For `CC(C)OCCCNc1ncnc2c1[nH]c1ccc(F)cc12`, the viability was 9.7% (inactive). Next, `C/C(=N\N1CCN(Cc2ccc(C)cc2)CC1)c1ccco1`: 99.1% (inactive); `Cn1ncc2c(NNC(=O)Cc3cccc4ccccc34)ncnc21`: 86.8% (inactive); `COc1cc(OC)cc(C(=O)N[C@H](C(=O)OCC(=O)NC(C)c2ccccc2)C(C)C)c1` (stereo partly drawn): 83.7% (inactive).

For `Cc1cc(/C=C2\SC(=Nc3ccc(N4CCOCC4)cc3)N(C)C2=O)c(C)n1-c1cccnc1`, the viability was 54.8% (inactive). Next, `NS(=O)(=O)c1cc(C(=O)NCCOc2ccccc2)c(Cl)cc1Cl`: 78.4% (inactive); `COc1ccc(NC(=O)CC2C(=O)OCC3CCCCN32)cc1Cl` (stereo not drawn): 93.4% (inactive).

As to `Cc1noc(COc2ccccc2OCC(O)CNC(C)(C)C)n1` (stereo not drawn), the viability was 98.6% (inactive).

Consider `O=c1c2sccc2nc(SCc2cc(=O)n3ccccc3n2)n1-c1ccc(Br)cc1`, for which the viability is 59.1% (inactive). Next, `N=c1n(CCc2ccccc2)c2ccccc2n1Cc1ccccc1F`: 3.71% (active). Next, `COc1cc(/C=C2\SC(=S)N(Nc3ncc(C(F)(F)F)cc3Cl)C2=O)cc(OC)c1OC`: 109% (inactive); `COC(=O)Cc1ccc(NC(=S)NCc2ccc(Cl)cc2)cc1`: 84.8% (inactive). Next, `Oc1c(Br)cccc1/C=N/Nc1c(F)c(F)c(F)c(F)c1F`: 51% (inactive); `CCOC(=O)c1c(NC(=O)C2(C)Cc3ccccc3C(=O)O2)sc2c1CCCC2` (stereo not drawn): 79.4% (inactive); `COc1ccc(-c2cc(C(F)(F)F)nc(SCC(=O)Nc3ccc4c(c3)OCO4)n2)cc1OC`: 91.6% (inactive). As for `CC(Nc1nc(N2CCCC2)nc2ccccc12)c1ccccc1` (stereo not drawn), the viability was 1.19% (active). Next, `COc1ccc(CCNc2cc(C)nc3c(-c4ccc(Cl)cc4)c(C)nn23)cc1OC`: 74.8% (inactive). Next, `Cc1cc(NC(=O)CCC(=O)N(c2cccc(F)c2)C(C(=O)NC2CCCC2)c2ccncc2)no1` (stereo not drawn): 94.3% (inactive). With `CCN(CC)CCOc1ccc2c(c1)C(=NNC(=O)c1ccccn1)c1cc(OCCN(CC)CC)ccc1-2` the figure was 0.37% (active). Consider `O=C(NNc1ccccc1Cl)C(O)(c1cccc(C(F)(F)F)c1)c1cccc(C(F)(F)F)c1`, for which the viability was 3.21% (active). In the case of `C/C(=N\NC(=O)Cc1ccc(F)cc1)c1ccc(F)cc1`, the viability is 99.1% (inactive). Next, `O=C(NCc1ccc(Cl)c(Cl)c1)c1cccnc1`: 92.2% (inactive); `O=C(COC(=O)c1cc([N+](=O)[O-])ccc1NCc1ccccc1)NC1CCCCC1`: 45.6% (inactive). Next, `COc1ccccc1N1CCN(C(=O)CN(Cc2ccc(Cl)cc2)S(C)(=O)=O)CC1`: 68.4% (inactive); `CCCC1OC23CCCCC2C(C#N)(C#N)C1(C#N)C(=N)O3` (stereo not drawn): 85.5% (inactive); `CC1Cc2ccccc2N1C(=O)CSc1nnc(-c2ccc(S(=O)(=O)N3CCCC3)cc2)n1C` (stereo not drawn): 81% (inactive). With `CC(=O)NS(=O)(=O)c1ccc(NC(=O)C2C3C=CC(C3)C2C(=O)O)cc1` (stereo not drawn), the viability is 98.2% (inactive). With `COc1cccc(NC(=O)Cc2ccc(C)cc2)c1` the figure was 99.6% (inactive); with `CCOc1cc(/C=N/NC(=O)OC)ccc1OCCSc1ccc(Cl)cc1`, 93.9% (inactive); with `Cc1cc(C)cc(OCC(=O)Nc2nc3ccc([N+](=O)[O-])cc3s2)c1`, 109% (inactive). With `Cc1ccc(Cl)cc1N1CCN(C(=O)c2cccc3c(=O)c(C)c(-c4ccccc4)oc23)CC1` the figure was 1.34% (active).

For `Cc1ccc(O)c(-c2cc(C(=O)Nc3c(C)n(C)n(-c4ccccc4)c3=O)[nH]n2)c1`, the viability was 80.2% (inactive). With `COc1ccc(/C=C(/CC(=O)Nc2ccc(C)cc2)c2nc3ccccc3s2)cc1` the figure was 73% (inactive); with `O=C(/C=C/c1ccc(Cl)cc1Cl)NCc1ccco1`, 102% (inactive); with `CC(C)(C)c1ccc(C(=O)CSc2ncn[nH]2)cc1`, 94.5% (inactive). With `CCOc1ccc(C(=O)Nc2cccc(SC)c2)cc1` the figure was 86.8% (inactive); with `CCCNC(=O)OC[C@H]1O[C@H](CCO/N=C/[C@@H](NS(=O)(=O)c2ccc(C)cc2)[C@H](C)/C=C/CC(=O)OC)C=C[C@@H]1Oc1ccc(OC)cc1`, 0.62% (active). With `O=C(c1ccc(CSc2ccccc2)cc1)N1CCCCCC1` the figure was 65.2% (inactive); with `CCOC(=O)c1ccccc1N1C(=O)C2Sc3[nH]c(=O)sc3C(/C=C/c3ccccc3)C2C1=O` (stereo not drawn), 91.4% (inactive); with `CC(=O)CCC(=O)c1ccc2ccccc2c1`, 99.5% (inactive).

(Values after PubChem BioAssay AID818 (SRMLSC, 2007).)
